Key:
Assay in all cases: growth AUC relative to DMSO control (median of replicates) (fraction); higher = more growth (less inhibition), active = hit call of the paper
Conditions in all cases: 20 µM; 24 h;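 active = AUC reduced over 20% with Padj below 0.05 in at least 2 of 3 replicates; inactive = otherwise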
Akkermansia muciniphila = system: Akkermansia muciniphila
In short: (§1)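 Gut bacteria were grown singly in mGAM at 37 °C without oxygen, from OD600 0.05, alongside 20 µM compound in 1% DMSO, and OD600 was read each hour for 24 h. Area under the growth curve was normalised to the median of solvent-only wells per plate, or to row and column medians on the industrial chemical plate. The minimum OD was set to 0 beforehand, and the reported value is the median of three biological replicates grown on separate days.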

Bacteroides caccae = system: Bacteroides caccae
In short: as §1

Bacteroides clarus = system: Bacteroides clarus
In short: as §1

Bacteroides dorei = system: Bacteroides dorei
In short: as §1

Bacteroides stercoris = system: Bacteroides stercoris
In short: as §1

[1] = system: Bacteroides thetaiotaomicron
In short: as §1

Bacteroides uniformis = system: Bacteroides uniformis
In short: as §1

[2] = system: Bifidobacterium longum subsp. longum
In short: as §1

Clostridium difficile = system: Clostridium difficile
In short: as §1

Collinsella aerofaciens = system: Collinsella aerofaciens
In short: as §1

Coprococcus comes = system: Coprococcus comes
In short: as §1

Escherichia coli ED1a = system: Escherichia coli ED1a
In short: as §1

Escherichia coli IAI1 = system: Escherichia coli IAI1
In short: as §1

Eubacterium rectale = system: Eubacterium rectale
In short: as §1

[3] = system: Fusobacterium nucleatum subsp. animalis
In short: as §1

Lactobacillus gasseri = system: Lactobacillus gasseri
In short: as §1

Lactobacillus paracasei = system: Lactobacillus paracasei
In short: as §1

Odoribacter splanchnicus = system: Odoribacter splanchnicus
In short: as §1

[4] = system: Parabacteroides distasonis
In short: as §1

Parabacteroides merdae = system: Parabacteroides merdae
In short: as §1

Measured: growth AUC

O=P(OCCCl)(OCCCl)OCCCl
inactive: Bacteroides caccae 0.985 | Bacteroides clarus 0.986 | Bacteroides dorei 0.995 | [1] 0.972 | Bacteroides uniformis 0.874 | [2] 0.895 | Clostridium difficile 0.963 | Collinsella aerofaciens 0.977 | Coprococcus comes 0.916 | Escherichia coli ED1a 0.98 | Escherichia coli IAI1 0.963 | Eubacterium rectale 0.89 | [3] 0.88 | Lactobacillus gasseri 0.98 | Lactobacillus paracasei 1.09 | Odoribacter splanchnicus 0.868 | [4] 0.989 | Parabacteroides merdae 0.921
active: Akkermansia muciniphila 0.628 | Bacteroides stercoris 0.651

CC(CCl)OP(=O)(OC(C)CCl)OC(C)CCl (mixture of isomers)
inactive: Akkermansia muciniphila 1.14 | Bacteroides caccae 1 | Bacteroides clarus 0.998 | Bacteroides dorei 0.973 | Bacteroides stercoris 0.994 | [1] 1 | Bacteroides uniformis 0.958 | [2] 1.05 | Clostridium difficile 1.02 | Collinsella aerofaciens 0.951 | Coprococcus comes 0.999 | Escherichia coli ED1a 0.973 | Escherichia coli IAI1 0.984 | Eubacterium rectale 1.08 | [3] 1.08 | Lactobacillus gasseri 0.851 | Lactobacillus paracasei 1.01 | Odoribacter splanchnicus 1.01 | [4] 0.94 | Parabacteroides merdae 0.976

N#Cc1c(O)c(Cl)c(Cl)c(C#N)c1Cl
inactive: Akkermansia muciniphila 1.02 | Bacteroides caccae 0.98 | Bacteroides clarus 0.979 | Bacteroides dorei 0.969 | Bacteroides stercoris 0.979 | [1] 0.995 | [2] 1.02 | Clostridium difficile 1.02 | Collinsella aerofaciens 0.985 | Coprococcus comes 1.02 | Escherichia coli ED1a 0.989 | Escherichia coli IAI1 0.987 | Eubacterium rectale 0.938 | [3] 0.868 | Lactobacillus gasseri 1.02 | Lactobacillus paracasei 0.986 | Odoribacter splanchnicus 0.912 | [4] 1.03 | Parabacteroides merdae 0.994
active: Bacteroides uniformis 0.784

CC1(C)[C@H](C(=O)O[C@H](C#N)c2cccc(Oc3ccccc3)c2)[C@@H]1C=C(Br)Br
inactive: Akkermansia muciniphila 0.878 | Bacteroides caccae 0.983 | Bacteroides clarus 0.982 | Bacteroides dorei 1.04 | Bacteroides stercoris 1.04 | [1] 1.02 | Bacteroides uniformis 1.05 | [2] 0.843 | Clostridium difficile 1.02 | Collinsella aerofaciens 0.935 | Coprococcus comes 0.985 | Escherichia coli ED1a 0.991 | Escherichia coli IAI1 0.979 | Eubacterium rectale 1.11 | [3] 0.922 | Lactobacillus gasseri 0.926 | Lactobacillus paracasei 0.986 | Odoribacter splanchnicus 1.03 | [4] 0.972 | Parabacteroides merdae 0.921

Clc1cc(Cl)c(Cl)cc1Cl
inactive: Akkermansia muciniphila 1.01 | Bacteroides caccae 0.997 | Bacteroides clarus 0.987 | Bacteroides dorei 0.981 | Bacteroides stercoris 1.14 | [1] 0.982 | Bacteroides uniformis 1.01 | [2] 1.07 | Clostridium difficile 0.98 | Collinsella aerofaciens 1.01 | Coprococcus comes 0.971 | Escherichia coli ED1a 1.02 | Escherichia coli IAI1 1.04 | Eubacterium rectale 0.986 | [3] 1.15 | Lactobacillus gasseri 0.973 | Lactobacillus paracasei 0.991 | Odoribacter splanchnicus 1.01 | [4] 1.05 | Parabacteroides merdae 0.998

O=[N+]([O-])c1ccccc1
inactive: Akkermansia muciniphila 1.11 | Bacteroides caccae 1.01 | Bacteroides clarus 1.02 | Bacteroides dorei 0.97 | Bacteroides stercoris 1.13 | [1] 1.03 | Bacteroides uniformis 1 | [2] 1.06 | Clostridium difficile 1.01 | Collinsella aerofaciens 0.951 | Coprococcus comes 1.03 | Escherichia coli ED1a 1.01 | Escherichia coli IAI1 1.01 | Eubacterium rectale 1.07 | [3] 1.07 | Lactobacillus gasseri 1 | Lactobacillus paracasei 0.994 | Odoribacter splanchnicus 1.08 | [4] 1.03 | Parabacteroides merdae 1.03

CCCN(CCCl)c1c([N+](=O)[O-])cc(C(F)(F)F)cc1[N+](=O)[O-]
inactive: Akkermansia muciniphila 1.01 | Bacteroides caccae 0.977 | Bacteroides clarus 0.95 | Bacteroides dorei 0.94 | Bacteroides stercoris 0.93 | [1] 0.918 | Bacteroides uniformis 0.927 | [2] 1.07 | Clostridium difficile 0.995 | Collinsella aerofaciens 0.961 | Coprococcus comes 0.914 | Escherichia coli ED1a 0.983 | Escherichia coli IAI1 0.987 | Eubacterium rectale 0.942 | [3] 1.05 | Lactobacillus gasseri 0.875 | Lactobacillus paracasei 1.06 | Odoribacter splanchnicus 1.13 | [4] 0.962 | Parabacteroides merdae 0.955

CCS(=O)(=O)CCSP(=O)(OC)OC
inactive: Akkermansia muciniphila 0.829 | Bacteroides caccae 1.02 | Bacteroides clarus 0.962 | Bacteroides dorei 1 | Bacteroides stercoris 0.979 | [1] 1.01 | Bacteroides uniformis 0.986 | [2] 1.01 | Clostridium difficile 0.975 | Collinsella aerofaciens 1.01 | Coprococcus comes 0.975 | Escherichia coli ED1a 1.01 | Escherichia coli IAI1 0.992 | Eubacterium rectale 0.935 | [3] 0.969 | Lactobacillus gasseri 1.04 | Lactobacillus paracasei 1.03 | Odoribacter splanchnicus 0.97 | [4] 1.08 | Parabacteroides merdae 0.988

COP(=O)(OC)O/C(=C/Br)c1ccc(Cl)cc1Cl
inactive: Akkermansia muciniphila 1.06 | Bacteroides caccae 1 | Bacteroides clarus 0.978 | Bacteroides dorei 0.979 | Bacteroides stercoris 1.02 | [1] 0.96 | Bacteroides uniformis 0.961 | [2] 1.03 | Clostridium difficile 0.983 | Collinsella aerofaciens 1 | Coprococcus comes 1.01 | Escherichia coli ED1a 0.981 | Escherichia coli IAI1 1 | Eubacterium rectale 1 | [3] 1.07 | Lactobacillus gasseri 0.885 | Lactobacillus paracasei 1.01 | Odoribacter splanchnicus 1.03 | [4] 0.883 | Parabacteroides merdae 0.963

CCOP(=S)(OCC)Oc1nc(Cl)n(C(C)C)n1
inactive: Akkermansia muciniphila 1.04 | Bacteroides caccae 0.932 | Bacteroides clarus 1.02 | Bacteroides dorei 1.01 | Bacteroides stercoris 1.14 | [1] 1.01 | Bacteroides uniformis 0.972 | [2] 0.964 | Clostridium difficile 0.982 | Collinsella aerofaciens 1.02 | Coprococcus comes 0.986 | Escherichia coli ED1a 1 | Escherichia coli IAI1 0.999 | Eubacterium rectale 0.886 | [3] 1.16 | Lactobacillus gasseri 0.952 | Lactobacillus paracasei 0.954 | Odoribacter splanchnicus 0.991 | [4] 0.917 | Parabacteroides merdae 0.974

COCC(=O)N(c1c(C)cccc1C)N1CCOC1=O
inactive: Akkermansia muciniphila 0.966 | Bacteroides caccae 0.969 | Bacteroides clarus 0.945 | Bacteroides dorei 1 | Bacteroides stercoris 0.978 | [1] 0.99 | Bacteroides uniformis 1 | [2] 0.963 | Clostridium difficile 0.983 | Collinsella aerofaciens 0.997 | Coprococcus comes 0.939 | Escherichia coli ED1a 0.975 | Escherichia coli IAI1 1.02 | Eubacterium rectale 0.964 | [3] 0.882 | Lactobacillus gasseri 0.914 | Lactobacillus paracasei 0.953 | Odoribacter splanchnicus 0.984 | [4] 1.03 | Parabacteroides merdae 1.01

Cc1ccccc1CO[C@@H]1C[C@@]2(C(C)C)CC[C@]1(C)O2 (mixture of isomers)
inactive: Akkermansia muciniphila 1.08 | Bacteroides caccae 0.955 | Bacteroides clarus 0.967 | Bacteroides dorei 0.977 | Bacteroides stercoris 1.02 | [1] 1.01 | Bacteroides uniformis 0.997 | [2] 1.03 | Clostridium difficile 1.04 | Collinsella aerofaciens 1.01 | Coprococcus comes 1 | Escherichia coli ED1a 1.02 | Escherichia coli IAI1 0.961 | Eubacterium rectale 1.14 | [3] 1.02 | Lactobacillus gasseri 0.96 | Lactobacillus paracasei 1.01 | Odoribacter splanchnicus 1.04 | [4] 0.887 | Parabacteroides merdae 1

CNC(=O)N(C)c1nnc(C(C)(C)C)s1
inactive: Akkermansia muciniphila 0.742 | Bacteroides caccae 1.02 | Bacteroides clarus 0.97 | Bacteroides dorei 1.05 | Bacteroides stercoris 1 | [1] 0.993 | Bacteroides uniformis 1.01 | [2] 0.925 | Clostridium difficile 1 | Collinsella aerofaciens 1.04 | Coprococcus comes 0.995 | Escherichia coli ED1a 0.99 | Escherichia coli IAI1 0.945 | Eubacterium rectale 0.931 | [3] 0.969 | Lactobacillus gasseri 1.16 | Lactobacillus paracasei 0.941 | Odoribacter splanchnicus 0.963 | [4] 0.973 | Parabacteroides merdae 1

FC(F)C(F)(F)OCC(Cn1cncn1)c1ccc(Cl)cc1Cl (stereo not given)
inactive: Akkermansia muciniphila 0.949 | Bacteroides caccae 0.967 | Bacteroides clarus 0.921 | Bacteroides dorei 0.924 | Bacteroides stercoris 0.957 | [1] 0.921 | Bacteroides uniformis 0.957 | [2] 0.967 | Clostridium difficile 0.985 | Collinsella aerofaciens 0.93 | Coprococcus comes 0.979 | Escherichia coli ED1a 0.972 | Escherichia coli IAI1 0.966 | Eubacterium rectale 0.804 | [3] 1.02 | Lactobacillus gasseri 0.912 | Lactobacillus paracasei 0.841 | Odoribacter splanchnicus 0.981 | [4] 0.951 | Parabacteroides merdae 0.932

CC(COc1ccc(Oc2ccccc2)cc1)Oc1ccccn1 (stereo not given)
inactive: Akkermansia muciniphila 0.989 | Bacteroides caccae 0.949 | Bacteroides clarus 0.98 | Bacteroides dorei 1.01 | Bacteroides stercoris 0.78 | [1] 0.993 | Bacteroides uniformis 0.994 | [2] 1.04 | Clostridium difficile 0.99 | Collinsella aerofaciens 0.994 | Coprococcus comes 0.962 | Escherichia coli ED1a 0.999 | Escherichia coli IAI1 0.968 | Eubacterium rectale 1.04 | [3] 0.97 | Lactobacillus gasseri 0.989 | Lactobacillus paracasei 0.939 | Odoribacter splanchnicus 1.03 | [4] 0.979 | Parabacteroides merdae 0.929

CCOP(=S)(OCC)SCSc1ccc(Cl)cc1
inactive: Akkermansia muciniphila 1.04 | Bacteroides caccae 0.954 | Bacteroides clarus 0.972 | Bacteroides dorei 0.984 | Bacteroides stercoris 1.09 | [1] 0.987 | Bacteroides uniformis 0.943 | [2] 1.03 | Clostridium difficile 1 | Collinsella aerofaciens 0.963 | Coprococcus comes 0.975 | Escherichia coli ED1a 0.986 | Escherichia coli IAI1 0.964 | Eubacterium rectale 0.909 | [3] 1.07 | Lactobacillus gasseri 0.884 | Lactobacillus paracasei 1 | Odoribacter splanchnicus 1.06 | [4] 0.911 | Parabacteroides merdae 0.977

Reference: the supplement of paper PMC12669032
